These results are taken from PubChem BioAssay (Tox21).

Test [1] concerns the target Peroxisome proliferator-activated receptor delta (Homo sapiens) (UniProt Q03181). Description: qHTS assay to identify small molecule agonists of the peroxisome proliferator-activated receptor delta (PPARd) signaling pathway (AID 743212; calls by dose curve). The method, boiled down: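 Cells expressing a UAS-driven beta-lactamase reporter (PPARd-bla HEK293H) were given test compounds after a 5 h settle and kept at 37 C. Reporter activity was then measured as FRET fluorescence using LiveBLAzer B/G substrate.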
(qHTS replaces the single test concentration by a dilution series.)

Test [2] is described as follows: qHTS assay to identify small molecule antagonists of the peroxisome proliferator-activated receptor delta (PPARd) signaling pathway - cell viability counter screen (AID 743213). Further: nearly all actives have a fitted effect of over 50% in size. The method, boiled down:
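Luminescence from CellTiter-Glo, added after the bla read and incubated 30 min at room temperature, gives viability of HEK293H PPARd-bla cells exposed to compounds for 17 h at 37 C with 300 nM L165041.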

Test [3] addresses Peroxisome proliferator-activated receptor delta (Homo sapiens) (UniProt Q03181). Description: qHTS assay to identify small molecule antagonists of the peroxisome proliferator-activated receptor delta (PPARd) signaling pathway (AID 743215; active means well fitted inhibition curve with a large enough effect in the signal ratio in the repeat runs, not every such curve was filed as active; the % refers to the signal ratio;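 further: cells stimulated with agonist L165041 at 300 nM final during compound exposure; series mostly up to about 62 µM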). The method, boiled down:
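Screen format: qHTS, antagonist mode. HEK293H PPARd-bla cells received compound and 300 nM L165041 (final), 17 h, 37 C. Beta-lactamase detected via FRET substrate fluorescence, 2 h, room temperature.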

Test [4] can be described thus: qHTS assay to identify small molecule agonists of the farnesoid-X-receptor (FXR) signaling pathway - cell viability counter screen (AID 743218). Further: nearly all actives have a fitted effect of over 45% in size. Further: potency means the concentration at half of the fitted maximal effect. The essentials: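 Same-well cytotoxicity check on FXR-UAS-bla HEK 293T cells: 5 h attachment, 16 h compound at 37 C, CellTiter-Glo luminescence read at room temperature after 30 min.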
The nature of test [5]: qHTS assay to identify small molecule antagonists of the farnesoid-X-receptor (FXR) signaling pathway - cell viability counter screen (AID 743221; active means well fitted cell-killing curve with a large enough effect in the repeat runs, not every such curve was filed as active; further: nearly all actives have a fitted effect of over 50% in size). The method, boiled down: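 Here viability was scored by luminescence after CellTiter-Glo addition to wells already read for beta-lactamase. Prior treatment: compound plus CDCA (50 uM final), 16 h, 37 C, HEK 293T FXR-bla cells.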

A short description of test [6]: qHTS assay to identify small molecule agonists of the peroxisome proliferator-activated receptor delta (PPARd) signaling pathway - cell viability counter screen (AID 743211). Further: nearly all actives have a fitted effect of over 55% in size. The method, boiled down:
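In the same wells used for beta-lactamase reporter measurement, cytotoxicity is scored by CellTiter-Glo. HEK293H PPARd-bla cells receive compound for 17 h at 37C following a 5 h settling period.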

In test [7] the target is Vitamin D3 receptor (Homo sapiens) (UniProt P11473). Nature of the test: qHTS assay to identify small molecule agonists of the vitamin D receptor (VDR) signaling pathway (AID 743222; calls by dose curve). The essentials: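 Using LiveBLAzer B/G FRET detection, agonism was scored in VDR-bla cells exposed overnight (16 h, 37C) to DMSO-dissolved compounds; substrate incubation was 2 h at room temperature.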

Test [8] shares this target. Nature of the test: qHTS assay to identify small molecule antagonists of the vitamin D receptor (VDR) signaling pathway (AID 743223; active means well fitted inhibition curve with a large enough effect in the signal ratio in the repeat runs, not every such curve was filed as active; the % refers to the signal ratio). The essentials: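 Inhibition of agonist-driven VDR signalling is scored in VDR-bla cells: 3 nM final 1alpha,25-dihydroxyvitamin D3 plus compound, 16 h at 37C, then beta-lactamase detection by FRET substrate fluorescence after 2 h.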
The target in test [9] is Bile acid receptor (Homo sapiens) (UniProt Q96RI1). Nature of the test: qHTS assay to identify small molecule agonists of the farnesoid-X-receptor (FXR) signaling pathway (AID 743220; active means well fitted activation curve with a large enough effect in the signal ratio in the repeat runs, not every such curve was filed as active; the % refers to the signal ratio). The method, boiled down:
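FXR-UAS-bla HEK 293T cells carrying a UAS-driven beta-lactamase reporter were plated for 5 h at 37C/5% CO2, then exposed to DMSO-dissolved Tox21 10K compounds for 16 h at 37C. A LiveBLAzer B/G FRET substrate was loaded for 2 h at room temperature before fluorescence reading.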

Test [10] shares this target. Nature of the test: qHTS assay to identify small molecule antagonists of the farnesoid-X-receptor (FXR) signaling pathway (AID 743217; active means well fitted inhibition curve with a large enough effect in the signal ratio in the repeat runs, not every such curve was filed as active; the % refers to the signal ratio). The essentials:
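Quantitative HTS, beta-lactamase reporter format: FXR-UAS-bla HEK 293T cells co-treated 16 h at 37 °C with compounds and 50 uM final chenodeoxycholic acid, then read by B/G FRET fluorescence.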

Inconclusive results are not listed. A number with no mark means an inactive call. Activity calls are given as the source filed them. Unless noted, the call rests on the fitted dose curve; in most records, active means well fitted curve in the direction sought with a large enough effect in the repeat runs; inconclusive means weak or mixed curves; inactive means no such curve, though single readings can be large; an effect the other way counts as inactive or inconclusive.
On the % scale 0 is the no-effect control and ±100 the full control effect.

Sequence of Vitamin D3 receptor (Homo sapiens) (P11473 whole entry, looked up): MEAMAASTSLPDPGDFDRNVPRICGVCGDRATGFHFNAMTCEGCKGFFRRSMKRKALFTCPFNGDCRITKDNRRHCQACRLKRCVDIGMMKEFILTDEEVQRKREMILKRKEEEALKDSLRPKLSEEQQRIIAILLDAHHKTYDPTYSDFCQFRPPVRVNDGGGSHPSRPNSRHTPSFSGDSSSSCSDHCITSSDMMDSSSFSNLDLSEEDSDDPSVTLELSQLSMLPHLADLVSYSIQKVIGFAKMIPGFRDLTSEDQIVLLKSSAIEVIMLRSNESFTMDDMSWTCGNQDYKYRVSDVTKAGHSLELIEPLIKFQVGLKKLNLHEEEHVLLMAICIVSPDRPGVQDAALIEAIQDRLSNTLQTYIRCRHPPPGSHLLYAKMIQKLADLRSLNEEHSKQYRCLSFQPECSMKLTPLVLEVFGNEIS
Sequence of Peroxisome proliferator-activated receptor delta (Homo sapiens) (Q03181 whole entry, looked up): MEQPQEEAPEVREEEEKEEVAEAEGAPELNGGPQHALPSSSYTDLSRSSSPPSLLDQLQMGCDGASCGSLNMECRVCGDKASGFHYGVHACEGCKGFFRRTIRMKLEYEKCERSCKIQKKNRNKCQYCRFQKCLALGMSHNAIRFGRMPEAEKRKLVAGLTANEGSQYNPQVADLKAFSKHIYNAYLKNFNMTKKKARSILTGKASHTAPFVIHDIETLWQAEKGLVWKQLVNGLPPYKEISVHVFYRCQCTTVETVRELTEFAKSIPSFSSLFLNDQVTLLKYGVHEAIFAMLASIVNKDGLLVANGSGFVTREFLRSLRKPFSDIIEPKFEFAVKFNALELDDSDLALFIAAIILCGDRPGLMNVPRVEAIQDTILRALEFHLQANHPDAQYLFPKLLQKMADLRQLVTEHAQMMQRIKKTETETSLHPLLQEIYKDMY
Sequence of Bile acid receptor (Homo sapiens) (Q96RI1 whole entry, looked up): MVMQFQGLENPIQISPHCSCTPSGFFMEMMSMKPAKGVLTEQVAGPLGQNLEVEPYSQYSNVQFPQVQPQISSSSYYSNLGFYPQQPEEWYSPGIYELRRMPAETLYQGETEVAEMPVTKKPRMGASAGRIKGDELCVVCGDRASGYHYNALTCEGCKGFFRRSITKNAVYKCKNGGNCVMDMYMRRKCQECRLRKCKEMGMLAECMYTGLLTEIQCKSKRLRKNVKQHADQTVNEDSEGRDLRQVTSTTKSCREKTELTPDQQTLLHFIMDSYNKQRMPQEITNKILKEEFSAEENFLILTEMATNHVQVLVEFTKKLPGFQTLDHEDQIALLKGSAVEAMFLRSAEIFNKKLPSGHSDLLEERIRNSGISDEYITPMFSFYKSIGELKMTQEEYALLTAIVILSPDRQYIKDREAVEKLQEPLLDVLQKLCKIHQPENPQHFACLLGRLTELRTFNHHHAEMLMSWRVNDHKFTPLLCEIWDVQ

Consider `CC(C)(C)C1CCCCC1=O` (stereo not drawn), for which the compound was classed as inactive in test [1], in test [3] and in [5]. The Potency result in test [2] and in test [4] was “inactive” each time.

For `CCCCC(=O)O[C@]1(C(=O)CO)[C@H](C)C[C@H]2[C@@H]3CCC4=CC(=O)C=C[C@]4(C)[C@@]3(F)[C@@H](O)C[C@@]21C`, the Potency entry in [6] and in [4] was “inactive” throughout. Moreover, the result in test [5], in test [7] and in test [8] was inactive.

Turning to `CN1CCN(C2=Nc3ccccc3Oc3ccc(Cl)cc32)CC1`, in [6], the Potency entry is “inactive”. Further, in test [3], the compound was called inactive.

On to `CCN(CC)CCOc1ccc(Cc2ccccc2)cc1`, for which, in test [3], the compound was classed as inactive.

With `Cc1ccccc1C(=O)Nc1ccc(C(=O)N2CCCC(O)c3cc(Cl)ccc32)c(C)c1` (stereo not drawn), the Potency entry in [2] and in [4] was “inactive” throughout. Besides, the compound was classed as inactive in test [9], in [5] and in [7].

On to `CC(C)CC(=O)OCc1ccccc1`, for which the Potency result in test [2] and in test [4] was “inactive” throughout. Moreover, the outcome in test [3], in test [5] and in [8] was inactive.

As to `CN(C)C(=O)NC1(c2ccccc2)CCN(CCC[C@]2(c3ccc(Cl)c(Cl)c3)CCCN(C(=O)c3ccccc3)C2)CC1`, the compound was classed as inactive in [3] and in [5]. Further, the Potency in test [4] is 11.7 µM (active).

Regarding `OCc1ccccc1O`, the Potency entry in test [2] and in test [4] was “inactive” each time. In addition, the result in test [5] and in test [8] was inactive.

For the compound `NCCCN1CCN(CCCN)CC1`, the Potency entry in test [2] and in test [4] was “inactive” in each case. Also, the compound was classed as inactive in [3], in test [5], in [7] and in test [8].

With `CCCCCCCOC(=O)CCC`, the compound was classed as inactive in test [1], in test [3], in test [5], in test [7] and in test [8]. Moreover, the Potency entry in test [4] was “inactive”.

`C[C@@H](N)C(=O)O`: the Potency entry in [2] and in [4] was “inactive” in each case. In addition, in test [5], the call was inactive.

For the compound `Cc1c(-c2ccccc2)oc2c(C(=O)OCCN3CCCCC3)cccc2c1=O`, the Potency entry in [2] and in [4] was “inactive” throughout. Also, the outcome in test [3], in test [7] and in test [8] was inactive.

Consider `CCCCOc1cc(C(=O)NCCN(CC)CC)c2ccccc2n1`, for which the Potency entry in [4] is “inactive”. The result in test [5] was inactive.

In the case of `CCCCCCCCc1ccc(S(=O)(=O)O)cc1`, the compound was called inactive in [3], in test [9], in [5] and in test [8]. The Potency entry in [4] is “inactive”.

Consider `CCCOc1ccc2c(c1)CC[C@@H]1[C@@H]2CC[C@]2(C)C(OC)CC[C@@H]12` (stereo partly drawn), for which the Potency entry in [2] and in test [4] was “inactive” throughout. Further, the call in [3], in test [5] and in [7] was inactive.

In the case of `CC(C)CCCCCCc1ccc(OCCOCCO)cc1`, the Potency result in test [2] and in [4] was “inactive” in each case. In addition, the compound was called inactive in test [5] and in [7].

Regarding `CN(C)CC[C@@H](c1ccc(Cl)cc1)c1ccccn1`, the Potency result in [2] and in [4] was “inactive” throughout. The call in test [5] was inactive.

As for `CCc1nnc(NS(=O)(=O)c2ccc(N)cc2)s1`, the Potency entry in test [2] and in [4] was “inactive” throughout. The compound was called inactive in test [9], in test [5], in [7] and in test [8].

Turning to `CC/C=C\CCOC(=O)C(C)C`, the Potency result in test [2] and in [4] was “inactive” throughout. In addition, the result in test [5] and in [8] was inactive.

As for `C1CCOC1`, the Potency result in test [2] and in test [4] was “inactive” throughout. For the same compound, the compound was called inactive in test [9], in test [5], in [7] and in [8].

Consider `Cc1cc2c(s1)Nc1ccccc1N=C2N1CCN(C)CC1`, for which the Potency entry in test [2] and in test [4] was “inactive” each time. Moreover, the outcome in test [3], in [5] and in test [7] was inactive.

Consider `c1ccc(CN(CC2=NCCN2)c2ccccc2)cc1`, for which the Potency result in [2] and in test [4] was “inactive” in each case. Besides, the outcome in test [5] and in [7] was inactive.

On to `O=Cc1ccc(O)c(O)c1O`, for which the compound was classed as inactive in test [10], in test [9] and in [5]. In addition, in test [4], the Potency result is “inactive”.

`CCOC(=O)c1ccccc1O`: the Potency result in [2] and in [4] was “inactive” in each case. Further, the compound was called inactive in test [3], in [5], in test [7] and in [8].

For the compound `CC[C@H]1CC[C@H](NCc2cc3c(cc2OC)[C@H]2C[C@H]2C(=O)N3C)[C@H](c2ccccc2)N1`, the Potency result in test [4] was “inactive”. The compound was called inactive in test [5].

Regarding `COc1cc2c(cc1N)oc1ccccc12`, the outcome in test [3], in [9], in test [5] and in test [8] was inactive.

For the compound `O=C(CC(=O)C(F)(F)F)c1ccccc1`, the Potency entry in test [2] and in test [4] was “inactive” each time. The compound was classed as inactive in test [3], in [5], in test [7] and in test [8].

For `CCCCCCOc1ccc(N)cc1`, the Potency result in test [2] was “inactive”. Further, the call in test [9], in test [5] and in test [8] was inactive.

Regarding `CN1C(=O)CC(c2ccccc2)C1=O` (stereo not drawn), the Potency result in test [2] and in [4] was “inactive” each time. Besides, the compound was classed as inactive in test [10], in test [9] and in [5].

As for `NC(=O)NS(=O)(=O)c1ccc(Cl)cc1`, the compound was classed as inactive in test [3], in test [10], in test [9], in [5] and in test [8]. The Potency entry in test [4] is “inactive”.

For `CCCCNC(=S)NCCCC`, the Potency result in test [2] and in [4] was “inactive” in each case. The result in test [5] was inactive.

For the compound `CCc1cc2cc(OC)c(OC)cc2c(Cc2ccccc2)n1`, the compound was called inactive in [1], in test [3], in test [9], in test [5] and in test [7]. In test [4], the Potency result is “inactive”.

For the compound `CC(C)NC[C@@H](O)COc1cccc2ccccc12`, the call in [10], in [9], in test [5] and in [7] was inactive. In addition, the Potency entry in test [4] was “inactive”.

With `NC1=NCC2c3ccccc3Cc3ccccc3N12` (stereo not drawn), the Potency result in test [2] and in test [4] was “inactive” throughout. The compound was classed as inactive in test [5] and in test [8].

For `CC(C)O`, the outcome in test [1], in test [10], in test [9], in test [5], in test [7] and in test [8] was inactive. Also, the Potency entry in [4] was “inactive”.

Take `Oc1ccccc1C=NCc1ccccc1`: the Potency entry in test [2] and in test [4] was “inactive” in each case. Besides, the result in test [3], in test [10], in [9], in test [5], in test [7] and in [8] was inactive.

For the compound `CCCCCCCCCCCCOCCOS(=O)(=O)O`, in test [4], the Potency result is “inactive”. Also, the call in test [7] was inactive.

In the case of `O=C(O)c1ccccc1Nc1cc(Cl)ccc1C(=O)O`, the Potency result in test [4] is “inactive”. In addition, the call in test [5] and in [7] was inactive.

In the case of `C=C(C)C(=O)OCCOP(=O)(O)O`, the Potency result in test [2] and in [4] was “inactive” each time. In addition, the compound was called inactive in test [3] and in test [5].

For `NC(Cc1ccc(F)cc1)C(=O)O` (stereo not drawn), the viability change, negative = cytotoxic in test [2] is 5.29% [at 6.26 µM]; in [4] it was 4.49% [at 5.95 µM]. Also, in [3], the ratio activity, negative = inhibition was 5.05% [at 6.26 µM]. In [5], the activity change, negative = cytotoxicity was -10% [at 5.95 µM]. In addition, the activation in test [7] was 5.15% [at 6.01 µM]. For the same compound, the activity change, negative = inhibition in test [8] was 0.285% [at 6.95 µM].

As to `CC(C)c1ccccc1`, the compound was classed as inactive in [10], in test [9], in test [5] and in [8]. Moreover, the Potency entry in test [4] was “inactive”.

Regarding `CCCCc1ccc2nc(NC(=O)OC)[nH]c2c1`, the Potency entry in test [2] and in test [4] was “inactive” in each case. Also, the compound was classed as inactive in test [9] and in test [5].
